Laboratory results as given in PubChem BioAssay (NCATS).
Results filed as inconclusive are left out. Where a call stands in place of a potency, no number is given. The source made the active and inactive calls. Unless noted, calls follow the shape of the dose curve; as a rule, active = well fitted curve in the direction sought with a large enough effect; inconclusive = small, poorly fitted or top-dose-only effect, or another doubt; inactive = no such curve, though single readings can be large; an effect the other way counts as inactive or inconclusive.

Experiments:
[1] = target: Cytochrome P450 3A4 (Homo sapiens) (UniProt P08684); experiment: qHTS Assay for Activators of Cytochrome P450 3A4 (AID 885); also: nearly all actives have a fitted effect of over 65% in size
How it was run: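 20nM CYP3A4 + 25uM Luciferin-PPXE (=KM), 200mM KPO4; cpd 10 min RT; NADPH regen, 60 min RT; stop w/ detection buffer, 20 min; luminescence. Normalized to 57 uM ketoconazole.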

[2] = target: Cytochrome P450 2D6 (Homo sapiens) (UniProt P10635); experiment: qHTS Assay for Inhibitors and Substrates of Cytochrome P450 2D6 (AID 891); also: nearly all actives have a fitted effect of over 60% in size; also: potency is read from the fitted curve at half-maximal effect;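 as to activity change, negative = inhibition: luciferin methyl ether substrate demethylated by CYP2D6 with NADPH regeneration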
How it was run: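 Human CYP2D6 (5 nM) with 30 uM Luciferin-ME EGE (at Km) in 100 mM KPO4, compound preincubated 10 min, then NADPH regeneration system for 60 min at room temperature. Luciferin read by luminescence; normalized to 1.43 uM quinidine.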

[3] = target: Cytochrome P450 2C19 (Homo sapiens) (UniProt P33261); experiment: qHTS Assay for Inhibitors and Substrates of Cytochrome P450 2C19 (AID 899); also: nearly all actives have a fitted effect of over 60% in size; also: potency is read from the fitted curve at half-maximal effect
How it was run: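 5 nM human CYP2C19 with 10uM Luciferin-H EGE (at KM) in 50mM KPO4, compound preincubated 10 min at 37C, then NADPH regeneration for 60 min at 37C. Luciferin read by luminescence after detection reagent; normalized to 57uM ketoconazole as full inhibition.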

[4] = qHTS for Inhibitors of Plasmodium falciparum (DD2) proliferation (AID 504314);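 also: parasite DNA measured by SYBR Green fluorescence after red cell lysis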
How it was run: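 Erythrocytes infected with P. falciparum (0.3% parasitemia, 2.5% hematocrit final) were incubated with compounds for 72 h at 37C, 5% CO2. Parasite DNA was detected by SYBR Green I fluorescence after saponin/Triton lysis, normalized to artemisinin (0.29 uM) and DMSO controls.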

[5] = qHTS for Inhibitors of Plasmodium falciparum (GB4) proliferation (AID 504315); also: nearly all actives have a fitted effect of over 50% in size
How it was run: (§1)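 Erythrocytes infected with P. falciparum line (0.3% parasitemia, 2.5% hematocrit final) incubated with compounds 72 h at 37 °C, 5% CO2; SYBR Green lysis buffer added, fluorescence read next day. Normalized to 0.29 uM artemisinin and DMSO.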

[6] = qHTS for Inhibitors of Plasmodium falciparum (7G8) proliferation (AID 504316); also: nearly all actives have a fitted effect of over 65% in size; also: potency is read from the fitted curve at half-maximal effect; as to activity change, negative = inhibition: series mostly up to about 6.7 µM
How it was run: as §1

[7] = qHTS for Inhibitors of Plasmodium falciparum (HB3) proliferation (AID 504318); also: nearly all actives have a fitted effect of over 60% in size
How it was run: as §1

[8] = qHTS for Inhibitors of Plasmodium falciparum (CP250) proliferation (AID 504320)
How it was run: as §1

[9] = target: Atrial natriuretic peptide receptor 1 (Homo sapiens) (UniProt P16066); experiment: Natriuretic polypeptide receptor (hNpr1) antagonism - Pilot CMLD screen (AID 1347052; calls by dose curve;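 also: HEK293 cells with hNpr1 stimulated by hNppA peptide at 0.1 nM; cGMP level read as GloSensor luciferase luminescence after agonist stimulation; series mostly up to about 9.2 µM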)
[10] = target: Cytochrome P450 2C9 (Homo sapiens) (UniProt P11712); experiment: qHTS Assay for Inhibitors and Substrates of Cytochrome P450 2C9 (AID 883); also: nearly all actives have a fitted effect of over 60% in size
How it was run: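 Human CYP2C9 (10nM) with Luciferin-H at 100uM (its KM) in 25mM KPO4; compound preincubated 10 min at 37C, then NADPH regeneration for 60 min at 37C. Luciferin read by luminescence after detection reagent; normalized to 57uM sulphaphenazole as full inhibition.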

[11] = target: Cytochrome P450 3A4 (Homo sapiens) (UniProt P08684); experiment: qHTS Assay for Inhibitors and Substrates of Cytochrome P450 3A4 (AID 884); also: nearly all actives have a fitted effect of over 50% in size; also: potency is read from the fitted curve at half-maximal effect; as to activity change, negative = inhibition: series mostly up to about 57 µM
How it was run: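 20 nM human CYP3A4 with 25 uM Luciferin-PPXE (at KM) in 200 mM KPO4, preincubated 10 min with compound; NADPH regeneration started a 60 min RT reaction. Luciferin detected by luminescence, normalized to 57 uM ketoconazole as full inhibition.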

Sequence of Cytochrome P450 3A4 (Homo sapiens) (P08684 whole entry, looked up): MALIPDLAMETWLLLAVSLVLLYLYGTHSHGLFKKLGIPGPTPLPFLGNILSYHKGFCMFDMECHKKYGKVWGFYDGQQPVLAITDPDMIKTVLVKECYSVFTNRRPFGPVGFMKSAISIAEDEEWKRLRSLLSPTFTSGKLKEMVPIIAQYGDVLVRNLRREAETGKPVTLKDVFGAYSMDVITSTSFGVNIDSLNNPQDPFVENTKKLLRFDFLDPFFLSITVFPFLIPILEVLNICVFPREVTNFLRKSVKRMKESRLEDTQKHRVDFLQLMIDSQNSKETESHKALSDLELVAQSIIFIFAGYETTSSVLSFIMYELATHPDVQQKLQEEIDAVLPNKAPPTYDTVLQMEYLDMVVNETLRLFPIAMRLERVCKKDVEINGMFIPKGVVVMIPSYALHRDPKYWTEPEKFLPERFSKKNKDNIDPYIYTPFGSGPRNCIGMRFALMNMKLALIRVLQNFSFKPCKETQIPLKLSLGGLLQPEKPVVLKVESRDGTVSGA
Sequence of Cytochrome P450 2C9 (Homo sapiens) (P11712 whole entry, looked up): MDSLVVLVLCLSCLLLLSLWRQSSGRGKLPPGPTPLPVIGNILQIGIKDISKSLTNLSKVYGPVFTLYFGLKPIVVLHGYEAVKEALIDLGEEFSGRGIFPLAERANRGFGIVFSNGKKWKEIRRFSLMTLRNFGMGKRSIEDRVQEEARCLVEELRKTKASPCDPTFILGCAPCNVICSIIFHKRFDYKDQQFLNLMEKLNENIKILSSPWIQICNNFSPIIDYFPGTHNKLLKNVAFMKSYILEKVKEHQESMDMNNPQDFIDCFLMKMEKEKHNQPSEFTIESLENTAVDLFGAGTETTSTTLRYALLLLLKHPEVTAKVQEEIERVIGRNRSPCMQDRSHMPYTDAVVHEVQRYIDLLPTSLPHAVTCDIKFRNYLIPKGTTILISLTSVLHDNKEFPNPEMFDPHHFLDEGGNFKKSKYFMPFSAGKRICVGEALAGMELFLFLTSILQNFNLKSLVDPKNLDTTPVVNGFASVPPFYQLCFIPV
Sequence of Cytochrome P450 2D6 (Homo sapiens) (P10635 whole entry, looked up): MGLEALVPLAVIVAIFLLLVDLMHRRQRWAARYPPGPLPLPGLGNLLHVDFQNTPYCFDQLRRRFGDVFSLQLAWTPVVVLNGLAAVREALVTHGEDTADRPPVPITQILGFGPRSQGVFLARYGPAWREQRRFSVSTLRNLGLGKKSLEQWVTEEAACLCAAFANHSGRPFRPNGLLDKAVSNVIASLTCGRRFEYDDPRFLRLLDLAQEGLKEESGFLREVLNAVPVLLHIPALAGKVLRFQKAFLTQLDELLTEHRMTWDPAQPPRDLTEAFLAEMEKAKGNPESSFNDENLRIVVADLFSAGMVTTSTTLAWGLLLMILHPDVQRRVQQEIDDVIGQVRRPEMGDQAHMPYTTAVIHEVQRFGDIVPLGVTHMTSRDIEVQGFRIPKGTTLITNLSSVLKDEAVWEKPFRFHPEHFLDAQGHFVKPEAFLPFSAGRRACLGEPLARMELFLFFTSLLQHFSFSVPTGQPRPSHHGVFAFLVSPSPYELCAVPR
Sequence of Atrial natriuretic peptide receptor 1 (Homo sapiens) (P16066 whole entry, looked up): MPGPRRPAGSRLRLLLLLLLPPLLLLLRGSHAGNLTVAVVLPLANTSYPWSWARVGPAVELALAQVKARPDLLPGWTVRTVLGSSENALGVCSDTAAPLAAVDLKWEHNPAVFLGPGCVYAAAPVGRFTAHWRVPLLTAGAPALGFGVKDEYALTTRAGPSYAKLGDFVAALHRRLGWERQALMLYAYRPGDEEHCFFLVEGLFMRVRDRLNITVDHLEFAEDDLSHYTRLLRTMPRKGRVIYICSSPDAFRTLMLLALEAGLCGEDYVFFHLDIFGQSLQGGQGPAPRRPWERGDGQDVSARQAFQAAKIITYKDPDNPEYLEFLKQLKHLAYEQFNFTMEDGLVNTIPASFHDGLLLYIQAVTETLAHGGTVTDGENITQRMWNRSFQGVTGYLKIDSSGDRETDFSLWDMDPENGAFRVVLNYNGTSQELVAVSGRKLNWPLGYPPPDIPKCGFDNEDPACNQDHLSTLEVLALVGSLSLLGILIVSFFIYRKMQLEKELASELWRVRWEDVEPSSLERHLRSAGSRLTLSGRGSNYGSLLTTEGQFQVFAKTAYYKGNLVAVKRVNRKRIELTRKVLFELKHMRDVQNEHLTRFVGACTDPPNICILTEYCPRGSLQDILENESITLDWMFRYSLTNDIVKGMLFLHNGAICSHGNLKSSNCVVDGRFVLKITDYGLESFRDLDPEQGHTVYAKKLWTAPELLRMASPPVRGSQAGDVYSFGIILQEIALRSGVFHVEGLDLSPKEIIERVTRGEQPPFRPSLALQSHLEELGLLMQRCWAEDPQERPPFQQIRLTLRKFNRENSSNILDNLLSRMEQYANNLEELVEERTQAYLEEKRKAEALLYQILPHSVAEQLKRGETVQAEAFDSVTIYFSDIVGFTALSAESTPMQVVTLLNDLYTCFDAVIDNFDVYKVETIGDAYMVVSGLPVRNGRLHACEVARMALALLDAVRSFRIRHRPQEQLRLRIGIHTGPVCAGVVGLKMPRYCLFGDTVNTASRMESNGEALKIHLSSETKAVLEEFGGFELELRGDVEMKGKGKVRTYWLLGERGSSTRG
Sequence of Cytochrome P450 2C19 (Homo sapiens) (P33261 whole entry, looked up): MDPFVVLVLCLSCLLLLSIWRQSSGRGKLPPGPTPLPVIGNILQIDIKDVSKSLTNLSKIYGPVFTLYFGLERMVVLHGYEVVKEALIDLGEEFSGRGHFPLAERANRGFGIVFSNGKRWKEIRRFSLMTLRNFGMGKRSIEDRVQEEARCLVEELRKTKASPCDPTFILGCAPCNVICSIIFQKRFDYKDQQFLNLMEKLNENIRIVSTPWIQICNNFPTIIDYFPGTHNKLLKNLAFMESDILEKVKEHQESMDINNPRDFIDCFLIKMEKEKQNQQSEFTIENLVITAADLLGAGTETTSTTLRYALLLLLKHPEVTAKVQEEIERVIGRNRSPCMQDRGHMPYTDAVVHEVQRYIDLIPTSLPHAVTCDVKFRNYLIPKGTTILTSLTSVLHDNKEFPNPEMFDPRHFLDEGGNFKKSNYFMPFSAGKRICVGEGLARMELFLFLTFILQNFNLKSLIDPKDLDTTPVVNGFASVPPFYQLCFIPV

SMILES: CCCCCCCC1=CC2=CC(=O)C(C)(OC(C)=O)C(=O)C2=CN1CCc1ccccc1 (configuration not stated)
- activity change, positive = activation [1]: -45.9% [at 11.4 µM] (inactive)
- Potency [2]: 3160 nM (active)
- activity, negative = inhibition [3]: 78.5% [at 11.4 µM] (inactive)
- Potency [4]: inactive
- Potency [5]: inactive
- Potency [6]: inactive
- Potency [7]: inactive
- Potency [8]: inactive
- Potency [9]: inactive

SMILES: COC(=O)CCCC1=CC2=CC(=O)C(C)(OC(=O)c3cccs3)C(=O)C2=CN1CCc1c[nH]c2ccccc12 (configuration not stated)
- Potency [4]: inactive
- Potency [5]: inactive
- Potency [6]: inactive
- Potency [8]: inactive
- Potency [9]: inactive

SMILES: COC(=O)C1=NOC2(C=C(Br)C(OC)=C(Br)C2=O)C1 (configuration not stated)
- activity change, negative = inhibition [10]: -4.18% [at 11.4 µM] (inactive)
- activity change, negative = inhibition [11]: -15.6% [at 11.4 µM] (inactive)
- activity change, negative = inhibition [2]: -8.27% [at 11.4 µM] (inactive)
- activity, negative = inhibition [3]: -27.3% [at 11.4 µM] (inactive)
- Potency [4]: inactive
- Potency [5]: inactive
- Potency [6]: inactive
- Potency [7]: inactive
- Potency [8]: inactive
- Potency [9]: inactive

SMILES: Cc1c(O)ccc2c1OCO2
- activity change, negative = inhibition [10]: -0.37% [at 11.4 µM] (inactive)
- activity change, negative = inhibition [11]: -25.6% [at 11.4 µM] (inactive)
- activity, negative = inhibition [3]: 39.4% [at 11.4 µM] (inactive)
- Potency [4]: inactive
- Potency [5]: inactive
- Potency [6]: inactive
- Potency [7]: inactive
- Potency [8]: inactive
- Potency [9]: inactive

SMILES: COc1ccc2c(c1)O[C@H](c1ccc3c(c1)OCO3)[C@@H](OC(=O)N[C@H]1CCCc3ccccc31)C2=O
- Potency [4]: inactive
- Potency [5]: inactive
- Potency [6]: inactive
- Potency [7]: inactive
- Potency [8]: inactive
- Potency [9]: inactive

SMILES: COc1cccc2c1[C@H](C=Cc1ccccc1)[C@@H]([C@H](O)CO)OC2
- Potency [4]: inactive
- Potency [5]: inactive
- Potency [6]: inactive
- Potency [7]: inactive
- Potency [8]: inactive
- Potency [9]: inactive

SMILES: C=CCNC(=O)N1CCc2nc(CCCC)c3c(c2C1)CO[C@@H](C)C3
- Potency [4]: inactive
- Potency [5]: inactive
- Potency [6]: inactive
- Potency [7]: inactive
- Potency [8]: inactive
- Potency [9]: inactive

SMILES: COc1ccc(-c2nc3c(c4c2C[C@H](c2ccccc2)OC4)CN(C(=O)c2ccco2)CC3)c(C)c1
- activity, negative = inhibition [4]: -2.96% [at 1.12 µM] (inactive)
- Potency [5]: inactive
- Potency [6]: 1690 nM (active)
- Potency [8]: inactive
- Potency [9]: inactive

SMILES: COC(=O)N[C@@H](c1cccc(C)c1)[C@@H](C)[N+](=O)[O-]
- Potency [4]: inactive
- Potency [5]: inactive
- Potency [6]: inactive
- Potency [7]: inactive
- Potency [8]: inactive
- Potency [9]: inactive

SMILES: C=CCN1C(=O)[C@@]2(CC(C)=CC[C@@H](C)O2)c2c(Br)cccc21
- Potency [4]: inactive
- Potency [5]: inactive
- Potency [6]: inactive
- Potency [7]: inactive
- Potency [8]: inactive
- Potency [9]: inactive

SMILES: COCn1c2ccccc2c2nnc(C(=O)O)nc21
- activity change, negative = inhibition [10]: -6.97% [at 11.4 µM] (inactive)
- activity change, negative = inhibition [11]: -11.5% [at 11.4 µM] (inactive)
- activity change, negative = inhibition [2]: 12.8% [at 11.4 µM] (inactive)
- activity, negative = inhibition [3]: 65.8% [at 11.4 µM] (inactive)
- Potency [4]: inactive
- Potency [5]: inactive
- Potency [6]: inactive
- Potency [7]: inactive
- Potency [9]: inactive

SMILES: CCN1C(N(C)CCOC)=NC(c2cccc(F)c2)C(C(=O)OC)=C1C (configuration not stated)
- Potency [4]: inactive
- Potency [5]: inactive
- Potency [6]: inactive
- Potency [8]: inactive
- Potency [9]: inactive

SMILES: C=CCC1(O)C=CCC2C3C4C(OC(C)(C)C)C2C1C34 (configuration not stated)
- activity change, negative = inhibition [10]: -12.7% [at 11.4 µM] (inactive)
- activity change, negative = inhibition [11]: -11.8% [at 11.4 µM] (inactive)
- activity change, negative = inhibition [2]: -4.54% [at 11.4 µM] (inactive)
- activity, negative = inhibition [3]: -32.4% [at 11.4 µM] (inactive)
- Potency [4]: inactive
- Potency [5]: inactive
- Potency [6]: inactive
- Potency [7]: inactive
- Potency [8]: inactive
- Potency [9]: inactive

SMILES: C[C@H]1C[C@@H](C)O[C@@]2(C1)C(=O)Nc1ccccc12
- Potency [4]: inactive
- Potency [5]: inactive
- Potency [6]: inactive
- Potency [7]: inactive
- Potency [8]: inactive
- Potency [9]: inactive

SMILES: CCCCC1=CC2=C(c3ccco3)C(=O)C(C)(OC(=O)c3ccc(OC)cc3)C(=O)C2=CN1C1CCCCC1 (configuration not stated)
- Potency [4]: inactive
- Potency [5]: inactive
- Potency [6]: inactive
- Potency [8]: inactive
- Potency [9]: inactive

SMILES: Cc1ccc(S(=O)(=O)n2c3ccccc3c3nnc(C(=O)c4ccccc4)nc32)cc1
- Potency [11]: 3980 nM (active)
- activity change, positive = activation [1]: -61.8% [at 11.4 µM] (inactive)
- Potency [4]: inactive
- Potency [5]: inactive
- Potency [6]: inactive
- Potency [7]: inactive
- Potency [8]: inactive
- Potency [9]: inactive

SMILES: COc1ccc(O[C@H]2C=C[C@@H](c3ccccc3)O[C@H]2COC(=O)CCC(C)=NO[C@@H](C)c2cc(-c3c(C)cc(C)cc3C)no2)cc1
- Potency [4]: inactive
- Potency [5]: inactive
- Potency [6]: inactive
- Potency [7]: inactive
- Potency [8]: inactive
- Potency [9]: inactive

SMILES: CC(=O)c1ccc(OCc2ccccc2)c(C)c1O
- activity change, negative = inhibition [11]: -20.5% [at 11.4 µM] (inactive)
- activity change, negative = inhibition [2]: -4.53% [at 11.4 µM] (inactive)
- Potency [3]: 50.1 nM (active)
- Potency [4]: inactive
- Potency [5]: inactive
- Potency [6]: inactive
- Potency [7]: inactive
- Potency [8]: inactive
- Potency [9]: inactive

SMILES: C=CCN1C(=O)CC[C@@]23C1=NC(C(=O)OC)=C(C(=O)OC)[C@@H]2N(C)c1ccccc13
- Potency [4]: inactive
- Potency [5]: inactive
- Potency [6]: inactive
- Potency [7]: inactive
- Potency [8]: inactive
- Potency [9]: inactive
